Measurements from paper PMC7862700, “An all-to-all approach to the identification of sequence-specific readers for epigenetic DNA modifications on cytosine”.

Experiments:
Test in all cases: DAPPL (digital affinity profiling via proximity ligation, sequencing); 10 mM Tris-HCl pH 7.5, 50 mM NaCl, 1 mM DTT, 4% glycerol, room temperature, 30 min; GST-TFs on glutathione beads, 16-mer random dsDNA library, 0.1% formaldehyde crosslink after washing; high values mean tight binding
Conditions in all cases: protein: recombinant; tags: N-terminal GST; dsDNA, one strand shown
ETV1 = ETV1 (Homo sapiens, UniProt P50549 1-477)
Summary of the method: (§1)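 Sequencing on an Illumina NextSeq500 followed washing, crosslinking with 0.1% formaldehyde, proximity ligation (BsaI/T4 ligase, 1 h, 37 °C) and PCR amplification of pools that had been incubated for 30 min at room temperature with 200 nmole of a random double-stranded 16-mer DNA library in Tris/NaCl/DTT/glycerol buffer. Each pool held DNA-barcoded human transcription factors, expressed in yeast as GST fusions and captured on glutathione beads, plus a tag-only sample. Binding signal is a hexamer's read frequency for a factor divided by its frequency in the tag-only sample.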

ERF = molecular target: T1, ERF (Homo sapiens, UniProt P50548 1-548)
T1 sequence: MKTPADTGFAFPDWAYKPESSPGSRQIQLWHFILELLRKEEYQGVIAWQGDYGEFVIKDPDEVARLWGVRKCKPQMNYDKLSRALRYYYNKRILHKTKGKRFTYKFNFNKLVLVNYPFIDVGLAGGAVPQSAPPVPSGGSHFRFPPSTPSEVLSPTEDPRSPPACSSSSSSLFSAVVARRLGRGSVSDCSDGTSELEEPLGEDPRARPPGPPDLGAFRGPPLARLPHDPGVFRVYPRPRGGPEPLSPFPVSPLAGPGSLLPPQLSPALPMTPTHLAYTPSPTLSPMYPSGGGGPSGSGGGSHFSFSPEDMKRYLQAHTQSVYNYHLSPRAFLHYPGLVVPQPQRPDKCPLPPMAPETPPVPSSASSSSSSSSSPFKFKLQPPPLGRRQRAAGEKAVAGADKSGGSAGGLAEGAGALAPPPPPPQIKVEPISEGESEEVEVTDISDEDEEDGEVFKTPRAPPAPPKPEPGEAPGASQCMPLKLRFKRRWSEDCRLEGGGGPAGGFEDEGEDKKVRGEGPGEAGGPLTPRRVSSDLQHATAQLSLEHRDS
Summary of the method: as §1

ETV3L = molecular target: T2, ETV3L (Homo sapiens, UniProt Q6ZN32 1-361)
T2 sequence: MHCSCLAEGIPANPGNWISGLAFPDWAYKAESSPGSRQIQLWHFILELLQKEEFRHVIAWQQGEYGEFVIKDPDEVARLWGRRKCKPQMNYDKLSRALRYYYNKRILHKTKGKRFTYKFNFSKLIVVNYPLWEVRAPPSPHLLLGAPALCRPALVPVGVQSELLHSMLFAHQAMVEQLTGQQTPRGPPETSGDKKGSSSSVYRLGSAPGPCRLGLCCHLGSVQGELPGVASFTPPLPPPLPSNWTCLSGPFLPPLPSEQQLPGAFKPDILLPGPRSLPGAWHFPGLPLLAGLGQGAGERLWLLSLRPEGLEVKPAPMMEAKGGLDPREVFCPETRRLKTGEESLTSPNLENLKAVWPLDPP
Summary of the method: as §1

ETS2 = molecular target: T3, ETS2 (Homo sapiens, UniProt P15036 1-469)
T3 sequence: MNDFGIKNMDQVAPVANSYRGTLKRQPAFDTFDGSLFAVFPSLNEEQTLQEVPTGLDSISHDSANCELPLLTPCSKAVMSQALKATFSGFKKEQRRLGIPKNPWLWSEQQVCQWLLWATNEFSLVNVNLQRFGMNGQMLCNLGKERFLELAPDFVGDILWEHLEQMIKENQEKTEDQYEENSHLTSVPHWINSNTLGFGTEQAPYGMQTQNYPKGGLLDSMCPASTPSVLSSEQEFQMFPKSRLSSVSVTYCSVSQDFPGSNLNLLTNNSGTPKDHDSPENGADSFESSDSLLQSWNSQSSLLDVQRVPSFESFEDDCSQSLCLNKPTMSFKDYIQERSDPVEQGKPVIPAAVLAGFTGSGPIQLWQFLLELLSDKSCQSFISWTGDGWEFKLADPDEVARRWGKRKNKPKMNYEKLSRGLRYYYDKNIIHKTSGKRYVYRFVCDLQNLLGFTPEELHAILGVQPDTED
Summary of the method: as §1

SPDEF = molecular target: T4, SPDEF (Homo sapiens, UniProt O95238 1-335)
T4 sequence: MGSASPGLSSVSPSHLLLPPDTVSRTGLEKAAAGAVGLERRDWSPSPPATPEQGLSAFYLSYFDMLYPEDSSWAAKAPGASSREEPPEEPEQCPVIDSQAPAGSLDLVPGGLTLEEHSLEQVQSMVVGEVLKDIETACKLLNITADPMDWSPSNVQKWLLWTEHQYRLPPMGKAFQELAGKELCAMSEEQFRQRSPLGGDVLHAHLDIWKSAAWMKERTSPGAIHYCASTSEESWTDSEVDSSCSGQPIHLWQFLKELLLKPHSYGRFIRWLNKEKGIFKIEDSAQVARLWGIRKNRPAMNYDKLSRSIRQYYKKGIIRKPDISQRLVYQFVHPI
Summary of the method: as §1

ETV7 = molecular target: T5, ETV7 (Homo sapiens, UniProt Q9Y603 1-341)
T5 sequence: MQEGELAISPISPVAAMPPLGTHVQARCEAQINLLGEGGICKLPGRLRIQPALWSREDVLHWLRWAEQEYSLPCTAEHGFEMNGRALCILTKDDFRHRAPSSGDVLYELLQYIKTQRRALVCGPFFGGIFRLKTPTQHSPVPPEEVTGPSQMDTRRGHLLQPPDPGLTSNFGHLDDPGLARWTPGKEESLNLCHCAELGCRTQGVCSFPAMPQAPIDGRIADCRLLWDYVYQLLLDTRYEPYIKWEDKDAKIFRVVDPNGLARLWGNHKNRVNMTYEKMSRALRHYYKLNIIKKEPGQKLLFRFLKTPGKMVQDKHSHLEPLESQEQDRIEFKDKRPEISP
Summary of the method: as §1

ELF5 = molecular target: T6, ELF5 (Homo sapiens, UniProt Q9UKW6-2 1-255)
T6 sequence: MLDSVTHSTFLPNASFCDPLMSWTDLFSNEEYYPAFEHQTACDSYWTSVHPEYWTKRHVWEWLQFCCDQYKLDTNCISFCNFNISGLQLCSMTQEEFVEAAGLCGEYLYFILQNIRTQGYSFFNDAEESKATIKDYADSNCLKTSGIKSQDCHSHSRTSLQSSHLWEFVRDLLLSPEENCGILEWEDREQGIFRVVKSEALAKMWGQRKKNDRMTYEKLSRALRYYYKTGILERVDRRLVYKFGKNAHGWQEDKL
Summary of the method: as §1

ETV3 = molecular target: T7, ETV3 (Homo sapiens, UniProt P41162-2 1-143)
T7 sequence: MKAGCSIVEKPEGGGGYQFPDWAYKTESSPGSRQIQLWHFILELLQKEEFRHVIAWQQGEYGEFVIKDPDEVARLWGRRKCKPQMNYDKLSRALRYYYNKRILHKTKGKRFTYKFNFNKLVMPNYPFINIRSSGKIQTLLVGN
Summary of the method: as §1

ETV6 = ETV6 (Homo sapiens, UniProt P41212 1-452)
Summary of the method: as §1

Chain of ETV6 (P41212 whole entry): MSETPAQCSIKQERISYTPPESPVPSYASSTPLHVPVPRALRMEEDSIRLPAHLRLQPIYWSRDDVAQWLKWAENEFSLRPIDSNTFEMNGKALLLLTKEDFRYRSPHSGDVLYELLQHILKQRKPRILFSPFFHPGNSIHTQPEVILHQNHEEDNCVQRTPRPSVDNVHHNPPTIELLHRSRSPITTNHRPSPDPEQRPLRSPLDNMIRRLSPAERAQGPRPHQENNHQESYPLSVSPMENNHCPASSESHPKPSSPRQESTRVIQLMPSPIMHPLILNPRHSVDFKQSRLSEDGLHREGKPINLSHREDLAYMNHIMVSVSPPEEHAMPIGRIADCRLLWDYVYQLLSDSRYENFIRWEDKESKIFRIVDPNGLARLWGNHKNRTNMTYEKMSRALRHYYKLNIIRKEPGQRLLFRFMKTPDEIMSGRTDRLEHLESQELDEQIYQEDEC
Chain of ETV1 (P50549 whole entry, the tested form may be a part): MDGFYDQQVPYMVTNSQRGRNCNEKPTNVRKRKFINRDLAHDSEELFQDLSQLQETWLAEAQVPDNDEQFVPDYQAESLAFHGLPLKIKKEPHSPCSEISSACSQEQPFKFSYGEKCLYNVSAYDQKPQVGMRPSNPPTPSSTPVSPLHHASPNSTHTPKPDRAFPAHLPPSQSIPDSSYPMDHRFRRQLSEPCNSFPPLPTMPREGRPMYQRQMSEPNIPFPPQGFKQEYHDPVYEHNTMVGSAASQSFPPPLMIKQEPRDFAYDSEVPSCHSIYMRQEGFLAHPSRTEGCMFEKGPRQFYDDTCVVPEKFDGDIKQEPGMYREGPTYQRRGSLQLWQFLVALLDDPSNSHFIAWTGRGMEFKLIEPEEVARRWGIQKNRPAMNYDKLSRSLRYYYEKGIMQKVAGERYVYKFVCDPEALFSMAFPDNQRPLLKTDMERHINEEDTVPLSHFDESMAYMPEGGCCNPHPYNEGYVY

For ATACCT, the binding signal (ETV1) was 1.15 fold enrichment (6-mer frequency, TF over GST control), the binding signal (ERF) was 1.12 fold enrichment (6-mer frequency, TF over GST control) and the binding signal (ETV3L) was 1.09 fold enrichment (6-mer frequency, TF over GST control). For the same sequence, the binding signal (ETS2) was 1.16 fold enrichment (6-mer frequency, TF over GST control), the binding signal (SPDEF) was 1.04 fold enrichment (6-mer frequency, TF over GST control) and the binding signal (ETV7) was 1.18 fold enrichment (6-mer frequency, TF over GST control). The binding signal (ELF5) was 1.04 fold enrichment (6-mer frequency, TF over GST control), the binding signal (ETV3) was 1.11 fold enrichment (6-mer frequency, TF over GST control) and the binding signal (ETV6) was 1.07 fold enrichment (6-mer frequency, TF over GST control).
